Potency estimated from few doses data for eleven compounds are collected here from article PMC11062922 (Nature Chemical Biology, 2023).

Molecules are shown by their SMILES. Read-outs that look alike come from different tables or passages of the source.

One experiment concerns AAK1. Also noted: species or system human, MV4-11 + K-562 + COLO205 + SK-N-BE2 + OVCAR-8. The following applies: read-out: apparent Kd, n = 1.
A further experiment deals with CLK1. Also on record: species or system human, MV4-11 + K-562 + COLO205 + SK-N-BE2 + OVCAR-8. The conditions noted are these: read-out: apparent Kd, compound concentrations: 100 nM and 1000 nM (sheet 'Samples'), n = 1.
The next experiment deals with CLK4. Also noted: species or system human, MV4-11 + K-562 + COLO205 + SK-N-BE2 + OVCAR-8. The following applies: read-out: apparent Kd, compound concentrations: 100 nM and 1000 nM (sheet 'Samples'), n = 1.
For the next experiment, the target named is Q6ZSR9 (human, UniProt Q6ZSR9). Also noted: species or system MV4-11 + K-562 + COLO205 + SK-N-BE2 + OVCAR-8. The following applies: read-out: apparent Kd, n = 1.
Sequence of Q6ZSR9 (Q6ZSR9 whole entry, looked up): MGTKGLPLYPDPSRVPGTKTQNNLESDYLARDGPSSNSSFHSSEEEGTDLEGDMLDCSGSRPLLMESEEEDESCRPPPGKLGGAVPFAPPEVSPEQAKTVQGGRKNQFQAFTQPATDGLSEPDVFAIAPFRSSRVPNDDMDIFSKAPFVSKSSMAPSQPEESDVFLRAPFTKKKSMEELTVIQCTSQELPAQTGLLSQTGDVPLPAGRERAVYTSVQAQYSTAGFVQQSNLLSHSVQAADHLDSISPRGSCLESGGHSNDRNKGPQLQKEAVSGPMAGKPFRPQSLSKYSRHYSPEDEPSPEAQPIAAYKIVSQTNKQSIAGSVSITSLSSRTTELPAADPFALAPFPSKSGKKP
The next experiment deals with ABL1. Also noted: species or system human, MV4-11 + K-562 + COLO205 + SK-N-BE2 + OVCAR-8. The conditions noted are these: read-out: apparent Kd, compound concentrations: 100 nM and 1000 nM (sheet 'Samples'), n = 1.
In a further experiment the test system is ABL2. Also noted: species or system human, MV4-11 + K-562 + COLO205 + SK-N-BE2 + OVCAR-8. The conditions noted are these: read-out: apparent Kd, compound concentrations: 100 nM and 1000 nM (sheet 'Samples'), n = 1.
Another experiment has as its system BCR. Also noted: species or system human, MV4-11 + K-562 + COLO205 + SK-N-BE2 + OVCAR-8. The following applies: read-out: apparent Kd, compound concentrations: 100 nM and 1000 nM (sheet 'Samples'), n = 1.
Another experiment has as its system FRK. Also on record: species or system human, MV4-11 + K-562 + COLO205 + SK-N-BE2 + OVCAR-8. The following applies: read-out: apparent Kd, compound concentrations: 100 nM and 1000 nM (sheet 'Samples'), n = 1.
For another experiment, the system named is FYN. Also on record: species or system human, MV4-11 + K-562 + COLO205 + SK-N-BE2 + OVCAR-8. The following applies: read-out: apparent Kd, compound concentrations: 100 nM and 1000 nM (sheet 'Samples'), n = 1.
The subject of a further experiment is GAK. Also noted: species or system human, MV4-11 + K-562 + COLO205 + SK-N-BE2 + OVCAR-8. The conditions noted are these: read-out: apparent Kd, compound concentrations: 100 nM and 1000 nM (sheet 'Samples'), n = 1.
The next experiment has as its system HCK. Also on record: species or system human, MV4-11 + K-562 + COLO205 + SK-N-BE2 + OVCAR-8. The following applies: read-out: apparent Kd, compound concentrations: 100 nM and 1000 nM (sheet 'Samples'), n = 1.
Another experiment relates to PTK6. Also on record: species or system human, MV4-11 + K-562 + COLO205 + SK-N-BE2 + OVCAR-8. The conditions noted are these: read-out: apparent Kd, compound concentrations: 100 nM and 1000 nM (sheet 'Samples'), n = 1.
The test system of the next experiment is RET. Also noted: species or system human, MV4-11 + K-562 + COLO205 + SK-N-BE2 + OVCAR-8. The conditions noted are these: read-out: apparent Kd, n = 1.
The test system of another experiment is RIPK2. Also on record: species or system human, MV4-11 + K-562 + COLO205 + SK-N-BE2 + OVCAR-8. The conditions noted are these: read-out: apparent Kd, compound concentrations: 100 nM and 1000 nM (sheet 'Samples'), n = 1.
For a further experiment, the system named is RIPK3. Also on record: species or system human, MV4-11 + K-562 + COLO205 + SK-N-BE2 + OVCAR-8. The following applies: read-out: apparent Kd, n = 1.
In the next experiment the test system is YES1. Also noted: species or system human, MV4-11 + K-562 + COLO205 + SK-N-BE2 + OVCAR-8. The following applies: read-out: apparent Kd, n = 1.
In another experiment the test system is CSNK2A1;CSNK2A3. Also noted: species or system human, MV4-11 + K-562 + COLO205 + SK-N-BE2 + OVCAR-8. The conditions noted are these: read-out: apparent Kd, compound concentrations: 100 nM and 1000 nM (sheet 'Samples'), n = 1.
Another experiment concerns CSNK2A2. Also on record: species or system human, MV4-11 + K-562 + COLO205 + SK-N-BE2 + OVCAR-8. The conditions noted are these: read-out: apparent Kd, compound concentrations: 100 nM and 1000 nM (sheet 'Samples'), n = 1.
The next experiment has as its system LCK. Also noted: species or system human, MV4-11 + K-562 + COLO205 + SK-N-BE2 + OVCAR-8. The following applies: read-out: apparent Kd, compound concentrations: 100 nM and 1000 nM (sheet 'Samples'), n = 1.
Setting [1] is: compound concentrations:100 nM and 1000 nM (sheet 'Samples').

Consider `O=C1N=C(N[C@@H](CO)c2ccccc2)S/C1=C\c1ccc2ncccc2c1` [RO4554340-000], for which the potency estimated from few doses with AAK1 (compound concentrations: 100 nM and 1000 nM (sheet 'Samples'), CATDS: 0.158998542924943) was 1190 nM; in the experiment with CLK1 (CATDS: 0.44812709075051699), 156 nM; with CLK4 (CATDS: 0.232280366030543) it was 478 nM; with Q6ZSR9 (compound concentrations: 100 nM and 1000 nM (sheet 'Samples'), CATDS: 0.16133585717123999), 1140 nM.
`Cl.Oc1cccc(Nc2ccnc3cc(-c4ccncc4)ccc23)c1` [GW494601A]: the potency estimated from few doses with ABL1 (CATDS: 3.6017646503182399E-2) is 127 nM; in the experiment with ABL2 (CATDS: 5.7742248446513503E-2) it was 32.5 nM; in the experiment on BCR (CATDS: 9.7304657047822804E-2), 10.5 nM; in the experiment with FRK (CATDS: 2.21362656072501E-2), 843 nM; in the experiment on FYN (CATDS: 2.0819366263931199E-2) it was 1150 nM; with GAK (CATDS: 8.36996948680125E-2), 14.1 nM. The potency estimated from few doses with HCK (CATDS: 2.0776424104180801E-2) was 1170 nM; in the experiment on PTK6 (CATDS: 1.98277031575195E-2), 1530 nM; in the experiment with RET (compound concentrations: 100 nM and 1000 nM (sheet 'Samples'), CATDS: 7.2637191041935695E-2), 19 nM; in the experiment on RIPK2 (CATDS: 0.103970438166355), 9.31 nM; in the experiment on RIPK3 (compound concentrations: 100 nM and 1000 nM (sheet 'Samples'), CATDS: 6.8751849319998101E-2), 21.5 nM.
As to `CS(=O)(=O)Cc1ccc(Nc2nccc(-c3c(-c4cccc(NC(=O)C5CCCCC5)c4)nn4ncccc34)n2)cc1` [GSK350559A], the potency estimated from few doses in the experiment on RET (setting [1]) is 1370 nM; in the experiment with RIPK3 (setting [1]) it was 1130 nM; in the experiment on YES1 (setting [1]) it was 461 nM.
Consider `CC(C)c1cc(-c2ccc3c(N)n[nH]c3c2)nc(N)n1` [GSK2250882A], for which the potency estimated from few doses in the experiment with AAK1 (setting [1]) was 838 nM; in the experiment with Q6ZSR9 (setting [1]), 1370 nM.
`COc1cc(Nc2nccc(N3CCC(NC(=O)c4cccc(C#N)c4)C3)n2)cc(OC)c1OC` (stereo not shown) [GSK1379751A]: the potency estimated from few doses in the experiment with AAK1 (compound concentrations: 100 nM and 1000 nM (sheet 'Samples'), CATDS: 0.20949591044902) is 786 nM; with Q6ZSR9 (compound concentrations: 100 nM and 1000 nM (sheet 'Samples'), CATDS: 0.206433255862257), 810 nM.
Take `O=C1N=C(NCCc2cccc(F)c2)S/C1=C\c1ccc2ncccc2c1` [RO4508344-000]: the potency estimated from few doses in the experiment with AAK1 (compound concentrations: 100 nM and 1000 nM (sheet 'Samples'), CATDS: 0.102414054055007) is 806 nM; with CLK1 (CATDS: 0.18459427931802), 278 nM; in the experiment with CLK4 (CATDS: 0.11348899784144), 644 nM; with CSNK2A1;CSNK2A3 (CATDS: 0.10848766260937499) it was 709 nM; with CSNK2A2 (CATDS: 0.12392603207531599), 541 nM; in the experiment with Q6ZSR9 (compound concentrations: 100 nM and 1000 nM (sheet 'Samples'), CATDS: 9.5289389413805506E-2) it was 958 nM.
Regarding `Cl.O=C1N=C(NCc2ccccn2)S/C1=C\c1ccc2ncccc2c1` [RO4874953-001], the potency estimated from few doses in the experiment on AAK1 (compound concentrations: 100 nM and 1000 nM (sheet 'Samples'), CATDS: 0.10575738699934099) is 813 nM; with CLK1 (CATDS: 9.3934655889041305E-2), 1020 nM; in the experiment on CLK4 (CATDS: 0.12673851417901799), 598 nM; in the experiment with CSNK2A1;CSNK2A3 (CATDS: 0.103683643435769), 843 nM; in the experiment with CSNK2A2 (CATDS: 0.101925374884365), 870 nM; in the experiment on GAK (CATDS: 8.1785679571560799E-2), 1370 nM. Further, the potency estimated from few doses with Q6ZSR9 (compound concentrations: 100 nM and 1000 nM (sheet 'Samples'), CATDS: 8.7999658255021304E-2) was 1160 nM.
For the compound `CC(C)c1nc(-c2cccc(NS(=O)(=O)c3ccccc3)c2)c(-c2ccnc(Nc3ccc4c(c3)CN(C)CC4)n2)s1` [GSK1649598A], the potency estimated from few doses in the experiment on ABL1 (CATDS: 2.01463365951845E-2) was 368 nM; in the experiment on ABL2 (CATDS: 3.9720351054025098E-2), 93.8 nM; in the experiment on BCR (CATDS: 1.4720639450574301E-2), 924 nM; in the experiment with FRK (CATDS: 2.08537323275855E-2) it was 338 nM; in the experiment on FYN (CATDS: 1.9244455455098501E-2) it was 413 nM; in the experiment with GAK (CATDS: 0.115621915519597), 19.8 nM. The potency estimated from few doses was 643 nM in the experiment on HCK (CATDS: 1.6425065187182699E-2); 112 nM in the experiment with LCK (CATDS: 3.58702015349356E-2); 1030 nM with PTK6 (CATDS: 1.42958167275793E-2); 167 nM in the experiment on RIPK2 (CATDS: 2.88864910940058E-2); 392 nM in the experiment on RIPK3 (compound concentrations: 100 nM and 1000 nM (sheet 'Samples'), CATDS: 1.96372512533491E-2); 216 nM in the experiment with YES1 (compound concentrations: 100 nM and 1000 nM (sheet 'Samples'), CATDS: 2.5454428176696801E-2).
Turning to `Cc1nn(C)c2cc(N(C)c3ccnc(Nc4cccc(S(N)(=O)=O)c4)n3)ccc12.Cl` [GW770220A], the potency estimated from few doses in the experiment with AAK1 (compound concentrations: 100 nM and 1000 nM (sheet 'Samples'), CATDS: 0.34831040930344798) was 632 nM; in the experiment with Q6ZSR9 (compound concentrations: 100 nM and 1000 nM (sheet 'Samples'), CATDS: 0.39212964610314199) it was 507 nM.
Take `Cc1ccc(O)cc1Nc1ccnc2cc(-c3ccc(CN4CCCCC4)o3)ccc12` [GW557777X]: the potency estimated from few doses in the experiment with ABL1 (CATDS: 4.3692235612931E-2) is 8.34 nM; in the experiment on ABL2 (CATDS: 6.7746368355333403E-2) it was 2.92 nM; with BCR (CATDS: 0.10189444124387) it was 1.17 nM; in the experiment on FRK (CATDS: 4.1928462897336198E-2), 9.28 nM; with FYN (CATDS: 2.5035707525361502E-2), 44.5 nM; in the experiment with GAK (CATDS: 5.9852273314458602E-2), 3.88 nM. Further, the potency estimated from few doses is 60.9 nM in the experiment with HCK (CATDS: 2.2990890088698399E-2); 353 nM in the experiment on LCK (CATDS: 1.5741185519971699E-2); 47.6 nM with PTK6 (CATDS: 2.4564391165164502E-2); 7.97 nM in the experiment on RET (compound concentrations: 100 nM and 1000 nM (sheet 'Samples'), CATDS: 4.4477848245190701E-2); 4.62 nM with RIPK2 (CATDS: 5.5536056615070897E-2); 508 nM with RIPK3 (compound concentrations: 100 nM and 1000 nM (sheet 'Samples'), CATDS: 1.48381507951055E-2). Besides, in the experiment on YES1 (compound concentrations: 100 nM and 1000 nM (sheet 'Samples'), CATDS: 2.43288733372133E-2), the potency estimated from few doses is 49.3 nM.
For the compound `Cn1cc(C2=C(c3cn(CCCO)c4ccccc34)C(=O)NC2=O)c2ccccc21` [RO0317377-000], the potency estimated from few doses in the experiment on AAK1 (compound concentrations: 100 nM and 1000 nM (sheet 'Samples'), CATDS: 0.115071291343016) was 1300 nM; in the experiment with Q6ZSR9 (compound concentrations: 100 nM and 1000 nM (sheet 'Samples'), CATDS: 0.107617362332997), 1540 nM.
